Test results reported in the supplement of paper PMC3545927.
Some of the results follow. The true hit rate is not given.

Target: furin, P09958
Test: furin cleavage Z-score vs untreated control; higher = more cleavage, active = 3.5 or more, inactive = 1 or less, 8 variable residues between constant flanks
Protocol: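 Multiplexed peptide-cDNA fusion cleavage assay. 8-mer variable peptides flanked by constant Cys-Ala (N-term) and Ala-Gly-Asn-Ala-Ser-Ala-Ser-Ala (C-term) and conjugated to a cDNA oligonucleotide were bead-immobilised via the N-terminus. They were treated with purified furin at a 1:10 enzyme:substrate ratio in 50 mM HEPES pH 7.5, 1 mM CaCl2, 100 mM NaCl for 7.5, 15 or 30 min. Released cDNA was counted by next-generation sequencing, and log counts versus no-furin controls were lowess-adjusted and converted to robust Z-scores.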

Chain of furin, P09958 (P09958 whole entry): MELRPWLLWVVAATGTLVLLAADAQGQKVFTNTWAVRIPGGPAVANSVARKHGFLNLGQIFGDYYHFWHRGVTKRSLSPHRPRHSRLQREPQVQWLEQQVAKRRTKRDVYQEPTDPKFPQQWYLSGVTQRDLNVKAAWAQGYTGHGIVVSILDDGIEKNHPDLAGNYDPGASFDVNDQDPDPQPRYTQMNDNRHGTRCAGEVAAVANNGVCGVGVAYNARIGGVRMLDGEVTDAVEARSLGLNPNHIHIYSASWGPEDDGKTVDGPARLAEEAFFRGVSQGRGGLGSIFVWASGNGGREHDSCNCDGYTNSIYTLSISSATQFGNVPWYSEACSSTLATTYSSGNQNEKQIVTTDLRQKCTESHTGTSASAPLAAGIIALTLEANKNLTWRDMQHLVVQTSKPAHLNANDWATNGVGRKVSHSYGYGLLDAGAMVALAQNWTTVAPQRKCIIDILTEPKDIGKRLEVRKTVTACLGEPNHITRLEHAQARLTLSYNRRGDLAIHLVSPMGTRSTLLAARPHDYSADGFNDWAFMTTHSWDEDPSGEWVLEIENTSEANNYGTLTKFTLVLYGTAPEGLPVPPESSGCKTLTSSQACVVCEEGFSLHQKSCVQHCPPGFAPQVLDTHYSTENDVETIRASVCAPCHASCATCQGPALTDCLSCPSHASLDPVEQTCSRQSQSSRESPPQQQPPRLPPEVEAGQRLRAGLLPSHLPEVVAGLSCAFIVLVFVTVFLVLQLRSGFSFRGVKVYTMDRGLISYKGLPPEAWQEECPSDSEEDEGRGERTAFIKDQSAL

## CAVCTTPCSGAGNASASA [HC1950]
7.5 min
  furin cleavage Z-score: -1.68 (inactive)
15 min
  furin cleavage Z-score: 1.7
30 min
  furin cleavage Z-score: 0.388 (inactive)

## CAHSTDATSIAGNASASA [HC820]
7.5 min
  furin cleavage Z-score: 0.202 (inactive)
15 min
  furin cleavage Z-score: -1.29 (inactive)
30 min
  furin cleavage Z-score: 0.297 (inactive)

## CATIETITLPAGNASASA [HC896]
7.5 min
  furin cleavage Z-score: -1.51 (inactive)
15 min
  furin cleavage Z-score: 0.877 (inactive)
30 min
  furin cleavage Z-score: -0.833 (inactive)

## CAMEFCSQHLAGNASASA [HC1707]
7.5 min
  furin cleavage Z-score: 0.147 (inactive)
15 min
  furin cleavage Z-score: 0.288 (inactive)
30 min
  furin cleavage Z-score: -0.0248 (inactive)

## CAMEEVSQHLAGNASASA [HC3]
7.5 min
  furin cleavage Z-score: 0.556 (inactive)
15 min
  furin cleavage Z-score: 1.13
30 min
  furin cleavage Z-score: 2.1

## CARRKRDLDGAGNASASA [FS-3052]
7.5 min
  furin cleavage Z-score: 11.5 (active)
15 min
  furin cleavage Z-score: 11.4 (active)
30 min
  furin cleavage Z-score: 8.25 (active)

## CARRKRQVRRAGNASASA [FS-2370]
7.5 min
  furin cleavage Z-score: 6.85 (active)
15 min
  furin cleavage Z-score: 8.4 (active)
30 min
  furin cleavage Z-score: 6.39 (active)

## CARRKRQVYGAGNASASA [FS-3204]
7.5 min
  furin cleavage Z-score: 6.12 (active)
15 min
  furin cleavage Z-score: 7.43 (active)
30 min
  furin cleavage Z-score: 7.08 (active)

## CARRKKSQDGAGNASASA [FS-1775]
7.5 min
  furin cleavage Z-score: 0.168 (inactive)
15 min
  furin cleavage Z-score: -0.316 (inactive)
30 min
  furin cleavage Z-score: 0.531 (inactive)

## CARRVRDKDGAGNASASA [FS-2300]
7.5 min
  furin cleavage Z-score: 0.77 (inactive)
15 min
  furin cleavage Z-score: 1.62
30 min
  furin cleavage Z-score: 2.04

## CARRKRQIYGAGNASASA [FS-3055]
7.5 min
  furin cleavage Z-score: 2.2
15 min
  furin cleavage Z-score: 5.1 (active)
30 min
  furin cleavage Z-score: 6.81 (active)

## CASTGCSAHLAGNASASA [HC2516]
7.5 min
  furin cleavage Z-score: -1.2 (inactive)
15 min
  furin cleavage Z-score: 0.402 (inactive)
30 min
  furin cleavage Z-score: -0.12 (inactive)

## CAFNLRMKRDAGNASASA [FS-525]
7.5 min
  furin cleavage Z-score: 14.3 (active)
15 min
  furin cleavage Z-score: 12.3 (active)
30 min
  furin cleavage Z-score: 10.8 (active)

## CATNLRIKRDAGNASASA [FS-568]
7.5 min
  furin cleavage Z-score: 14.5 (active)
15 min
  furin cleavage Z-score: 15.3 (active)
30 min
  furin cleavage Z-score: 10.7 (active)

## CAVREVPCHRAGNASASA [HC2430]
7.5 min
  furin cleavage Z-score: -1.53 (inactive)
15 min
  furin cleavage Z-score: -1.03 (inactive)
30 min
  furin cleavage Z-score: -0.128 (inactive)

## CAKPGRRGRAAGNASASA [FS-452]
7.5 min
  furin cleavage Z-score: 6.38 (active)
15 min
  furin cleavage Z-score: 5.76 (active)
30 min
  furin cleavage Z-score: 4.89 (active)

## CARPGRRGRPAGNASASA [FS-492]
7.5 min
  furin cleavage Z-score: -0.496 (inactive)
15 min
  furin cleavage Z-score: -1.23 (inactive)
30 min
  furin cleavage Z-score: -0.0754 (inactive)

## CARPGRRVCAAGNASASA [FS-3259]
7.5 min
  furin cleavage Z-score: -0.847 (inactive)
15 min
  furin cleavage Z-score: -1.4 (inactive)
30 min
  furin cleavage Z-score: -1.34 (inactive)

## CAKRWRRGRAAGNASASA [FS-1596]
7.5 min
  furin cleavage Z-score: 6.85 (active)
15 min
  furin cleavage Z-score: 6.38 (active)
30 min
  furin cleavage Z-score: 4.94 (active)

## CAPEMEECSQAGNASASA [HC1799]
7.5 min
  furin cleavage Z-score: 0.387 (inactive)
15 min
  furin cleavage Z-score: 0.44 (inactive)
30 min
  furin cleavage Z-score: 0.854 (inactive)

## CARERRWDRGAGNASASA [FS-2010]
7.5 min
  furin cleavage Z-score: -1.3 (inactive)
15 min
  furin cleavage Z-score: -0.408 (inactive)
30 min
  furin cleavage Z-score: 1.72

## CARYKKAVFRAGNASASA [FS-3135]
7.5 min
  furin cleavage Z-score: 2
15 min
  furin cleavage Z-score: 0.2 (inactive)
30 min
  furin cleavage Z-score: 2.99

## CARERRDSGVAGNASASA [FS-2486]
7.5 min
  furin cleavage Z-score: -0.528 (inactive)
15 min
  furin cleavage Z-score: -0.224 (inactive)
30 min
  furin cleavage Z-score: 0.24 (inactive)

## CARYKRMVERAGNASASA [FS-2537]
7.5 min
  furin cleavage Z-score: 7.23 (active)
15 min
  furin cleavage Z-score: 7.48 (active)
30 min
  furin cleavage Z-score: 6.63 (active)

## CARERREVVRAGNASASA [FU3]
7.5 min
  furin cleavage Z-score: 10.2 (active)
15 min
  furin cleavage Z-score: 11.3 (active)
30 min
  furin cleavage Z-score: 10.9 (active)

## CARNVRFSDEAGNASASA [FS-2223]
7.5 min
  furin cleavage Z-score: 0.545 (inactive)
15 min
  furin cleavage Z-score: -0.141 (inactive)
30 min
  furin cleavage Z-score: -1.68 (inactive)

## CARERRDAGRAGNASASA [FS-2137]
7.5 min
  furin cleavage Z-score: 9.55 (active)
15 min
  furin cleavage Z-score: 10.7 (active)
30 min
  furin cleavage Z-score: 9.14 (active)

## CARYKRKSDEAGNASASA [FS-3177]
7.5 min
  furin cleavage Z-score: 5.32 (active)
15 min
  furin cleavage Z-score: 5.6 (active)
30 min
  furin cleavage Z-score: 5.8 (active)

## CARERRRAAKAGNASASA [FS-2550]
7.5 min
  furin cleavage Z-score: 0.778 (inactive)
15 min
  furin cleavage Z-score: 0.314 (inactive)
30 min
  furin cleavage Z-score: 1.46

## CARYKRKMTQAGNASASA [FS-1979]
7.5 min
  furin cleavage Z-score: -0.853 (inactive)
15 min
  furin cleavage Z-score: -0.612 (inactive)
30 min
  furin cleavage Z-score: -0.101 (inactive)

## CATTPCSGTWAGNASASA [HC1918]
7.5 min
  furin cleavage Z-score: 0.438 (inactive)
15 min
  furin cleavage Z-score: 1.03
30 min
  furin cleavage Z-score: 0.941 (inactive)

## CAAEEYVEIRAGNASASA [HC1204]
7.5 min
  furin cleavage Z-score: -0.657 (inactive)
15 min
  furin cleavage Z-score: 2
30 min
  furin cleavage Z-score: -1.07 (inactive)

## CAQIVGGVYLAGNASASA [HC175]
7.5 min
  furin cleavage Z-score: -0.135 (inactive)
15 min
  furin cleavage Z-score: -2.24 (inactive)
30 min
  furin cleavage Z-score: -1.9 (inactive)

## CAVVRCSMSYAGNASASA [HC2033]
7.5 min
  furin cleavage Z-score: 1.28
15 min
  furin cleavage Z-score: 0.684 (inactive)
30 min
  furin cleavage Z-score: -0.612 (inactive)

## CARYKRAGESAGNASASA [FS-2472]
7.5 min
  furin cleavage Z-score: 8.25 (active)
15 min
  furin cleavage Z-score: 10.6 (active)
30 min
  furin cleavage Z-score: 7.78 (active)

## CARERRGPATAGNASASA [FS-2487]
7.5 min
  furin cleavage Z-score: -1.34 (inactive)
15 min
  furin cleavage Z-score: 0.671 (inactive)
30 min
  furin cleavage Z-score: -0.709 (inactive)

## CARERRTLSVAGNASASA [FS-2661]
7.5 min
  furin cleavage Z-score: 0.891 (inactive)
15 min
  furin cleavage Z-score: 2.33
30 min
  furin cleavage Z-score: 3.01

## CARERRDLFTAGNASASA [FS-2659]
7.5 min
  furin cleavage Z-score: 5.35 (active)
15 min
  furin cleavage Z-score: 8.1 (active)
30 min
  furin cleavage Z-score: 7.97 (active)

## CARERRDVQRAGNASASA [FS-1696]
7.5 min
  furin cleavage Z-score: 10.6 (active)
15 min
  furin cleavage Z-score: 13.2 (active)
30 min
  furin cleavage Z-score: 9.38 (active)

## CARERRADHVAGNASASA [FS-2330]
7.5 min
  furin cleavage Z-score: 1.39
15 min
  furin cleavage Z-score: 0.278 (inactive)
30 min
  furin cleavage Z-score: 2.34

## CARERRNAIRAGNASASA [FS-3219]
7.5 min
  furin cleavage Z-score: 3.48
15 min
  furin cleavage Z-score: 4.37 (active)
30 min
  furin cleavage Z-score: 4.64 (active)

## CARERRRLMSAGNASASA [FS-2660]
7.5 min
  furin cleavage Z-score: -1.21 (inactive)
15 min
  furin cleavage Z-score: -0.546 (inactive)
30 min
  furin cleavage Z-score: 0.262 (inactive)

## CARENRSLFTAGNASASA [FS-2009]
7.5 min
  furin cleavage Z-score: 0.285 (inactive)
15 min
  furin cleavage Z-score: -0.333 (inactive)
30 min
  furin cleavage Z-score: -1.13 (inactive)
